In PubChem BioAssay AID624354 (Sanford-Burnham Center for Chemical Genomics, 2012):
In all, about 360,000 compounds went through this assay and about 3,800 (1.1%) were called active. The sample holds actives, similar compounds and a random draw of the others, so the mix is not that of the screen. A number with no mark means an inactive call.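 Rule for the calls: active = compounds causing at least 50% loss of cell viability in the single-dose screen, relative to plate controls; inactive = the rest.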

test: TRAIL-exposed caspase-8 expressing cell killing – NB7+C8 cells, ATPlite luminescence, TRAIL sensitizer project, primary screen (AID 624354); details: at 10 µM, hits give high values

SMILES	inhibition (viability loss, TRAIL sensitization)
Cc1ccc2nc(-c3ccncc3)cc(C(=O)Nc3ccncc3)c2c1	54% (active)
Cc1cc(C(=O)NCCc2ccc(Cl)cc2)c(C)o1	-14.9%
CNC(=S)N1CCC(NC(=O)C(Cc2ccc(F)cc2)NC(C)=O)CC1 (centres undefined)	-1.63%
OCC1(Cc2ccccc2C(F)(F)F)CCN(Cc2cccc3cnccc23)CC1	2.15%
COC(=O)C[C@@H]1C=C[C@@H](NS(=O)(=O)c2cccc(OC)c2)[C@@H](CO)O1	4.54%
O=C(NCCc1ccccn1)c1nc(Cn2cc([N+](=O)[O-])cn2)no1	2.01%
COC(=O)c1cc(S(=O)(=O)N2CCN(c3cc(C)ccc3C)CC2)c[nH]1	-3.18%
Cc1ccc(S(=O)(=O)N[C@H]2CCC[C@@H]2O)cc1	1.92%
COc1ccc(C(=O)CCC(=O)Nc2cccnc2)c(OC)c1	7.09%
COc1ccc2c(c1)cc1n2CCN=C1NN	6.58%
COc1ccc(OC)c(/C=N/NC(=O)c2ccc[n+](CC(=O)c3ccccc3)c2)c1	-13.4%
CNCC(O)c1ccc(O)c(O)c1 (centres undefined)	-0.467%
COc1nnc(-c2ccc(C)c(S(=O)(=O)N(C)C)c2)c2ccccc12	-6.56%
COc1cc(NC(=O)c2ccc(-c3csc(C)n3)cc2)c(OC)cc1Cl	25.1%
C=CCc1c(C)nc2cc(-c3ccccc3)[nH]n2c1=O	30.8%
Cc1nc2cc(S(=O)(=O)C(F)(F)F)ccc2s1	15.9%
CCCc1cc(C(=O)Nc2ccc(Cl)cn2)cs1	48.6%
COc1cccc(/C=C/c2ccc3ccccc3n2)c1OC(C)=O	65.1% (active)
O=C(CCl)Nc1ccc(Sc2ccc(NC(=O)CCl)cc2)cc1	51.1% (active)
CCOc1ccc(N/C=C/C(=O)c2ccccc2)cc1	66.6% (active)
O=C(COC(=O)c1ccco1)Nc1ccc(Cl)cn1	-1.44%
O=C(Nc1nnc(Cc2ccc(Cl)cc2)s1)c1cccnc1	2.47%
O=C1c2ccccc2C(c2nc3ccccc3[nH]2)N1c1ccccc1 (centres undefined)	-17.6%
Cc1ccc2sc(NNC(=O)c3ccc4c(c3)OCCO4)nc2c1C	-37.1%
Cc1nnc(SC(C(=O)Nc2cc(Cl)cc(Cl)c2)c2ccccc2)[nH]c1=O (centres undefined)	-3.74%

SMILES	inhibition (viability loss, TRAIL sensitization)
Cc1cccc(N(Cc2ccccc2)C(=O)c2cc(S(=O)(=O)N3CCOCC3)ccc2F)c1	19.9%
CN(CCO)c1ccc(/C=N/Nc2nncc3ccccc23)cc1	95.3% (active)
COc1ccc(/C=N/NC(=O)Cn2cc(C(F)(F)F)ccc2=O)cc1	-0.17%
CCOCCCN(C(=O)Cn1nnc(-c2ccc(OC)c(OC)c2)n1)C(CC)C(=O)NC1CCCC1 (centres undefined)	-5.95%
COc1ccc2oc(N)nc2c1	4.55%
COc1ccc(N2c3ccccc3CN(Cc3ccccc3)[C@@H](C)[C@H]2Cc2ccc(-c3ccccc3)cc2)cc1	-5.86%
C=CCn1cc(Cl)cc(C(=O)Nc2ccccc2)c1=O	6.15%
Nc1nc2ncccn2c1-c1ccccc1	-21.7%
COc1cccc(-c2nc3cc(C)ccc3o2)c1	52.6% (active)
Cn1nc(-c2ccccc2)c(CSc2cccc(Cl)c2)c1Cl	6.33%
O=C(Nc1cccc2cccnc12)c1ccc2sc([C@H]3C[C@H](O)[C@@H](CO)O3)nc2c1	7.21%
COc1cc(/C=N/Nc2nn3cnnc3c3ccccc23)cc(OC)c1OC	69.3% (active)
Cc1ccc(-c2ccc(=O)n(CC(=O)NCCCN3CCCCC3)n2)cc1	16%
CCOc1ccc(-c2ccc(SCC(=O)N3CCOCC3)nn2)cc1	50.6% (active)
O=C(c1ccc(F)cc1)N1CCC(n2nnc3ccccc32)CC1	-1.41%
CCOc1ccc2nc(N(CCCN(C)C)C(=O)c3ccc(C(=O)c4ccccc4)cc3)sc2c1	84.6% (active)
Cc1cc(C)cc(OCc2nnc(SCC(=O)OC3CCCCC3)o2)c1	-14.3%
CCCOC1CCCN(Cc2cn(C)nc2-c2ccccc2F)C1 (centres undefined)	3.04%
CCN(C(=O)COc1ccc(C(=O)c2ccccc2)cc1)c1ccccc1	5.81%
Cc1ccc(CS(=O)(=O)c2ncc(Cl)c(C(=O)Nc3nnc(C)s3)n2)cc1	96.7% (active)
C=CCN(c1ccc(C(=O)Nc2cc(C)cc(C)c2)cc1)S(C)(=O)=O	-8.04%
COc1ccc(-c2cn3ccsc3n2)cc1	54.1% (active)
COc1ccc(/C=N/NC(=O)C(C)N(c2ccc(OC)cc2)S(C)(=O)=O)cc1 (centres undefined)	-5.4%
CN1C(=O)c2ccccc2C(C(=O)NCCCN2CCCC2)C1c1c[nH]c2ccccc12 (centres undefined)	61.6% (active)
